Among the data in PubChem BioAssay are composite z-score and z-score values, retold here.

The source made the active and inactive calls. Unless noted, no rule for the calls is given here.

Assay [1] in a line: anti-His antibody binders, primary screen, artefact control for SMM control protein annotation, biochemical, small-molecule microarray, 635 nm fluorescence (AID 1128).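 Also: score merges feature fluorescence with signal-to-noise for each printed compound spot.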 Conditions: anti-His Alexa647 antibody binding, higher = more signal.
Assay [2] concerns Human papillomavirus type 1a E7 protein (residues 1-88). Nature of the assay: HPV1a E7 small-molecule binders, primary screen, biochemical, small-molecule microarray, residues 1-88, 635 nm (AID 1129). Particulars: small-molecule microarray binding, fluorescence 635 nm; higher = more signal.
Assay [3] has as its target Focal adhesion kinase 1 (Homo sapiens) (UniProt Q05397). Description: small-molecule microarray binders of FAK, primary screen, biochemical, 635/667 nm fluorescence, BSA, DTT (AID 1130).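 Also: composite of spot emission at 667 nm and signal to noise over triplicate slides.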 Particulars: PTK2 binding, 635 nm fluorescence, higher = more signal.
Assay [4] relates to Fibrinogen (Alexa647-labelled). Description: fibrinogen binders on compound microarrays, profiling panel, artefact control for SMM control-protein annotation, biochemical, small-molecule microarray, 635/667 nm fluorescence (AID 1131).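 Also: z-score merges 667 nm fluorescence with per-spot signal-to-noise over triplicate slides.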 Conditions: fibrinogen-A647 binding fluorescence, higher = more signal.
Assay [5] addresses Follistatin (Homo sapiens) (UniProt P19883). Description: follistatin binders on small-molecule microarrays, primary screen, biochemical, small-molecule microarray, 635/667 nm fluorescence (AID 1132). Conditions: FST binding, 635 nm fluorescence, higher = more signal.
In assay [6] the target is Fibroblast growth factor 2 (Homo sapiens) (UniProt P09038). Description: FGF2 binders on small-molecule microarrays, primary screen, biochemical, small-molecule microarray, 635/667 nm fluorescence (AID 1133). Particulars: small-molecule microarray binding, FGF2, fluorescence 635/667; higher = more signal.
Assay [7] in a line: mitochondrial membrane potential change in A549 cells, profiling panel, cell-based, JC-1 fluorescence, basal, 24 h, 100 nL (AID 1138).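 Also: A549 lung adenocarcinoma cells under basal conditions with no added stimulus; test concentration not given here.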 Particulars: higher = more signal.
For assay [8], the system named is Lefty1. Nature of the assay: Lefty1 binders on small-molecule microarrays, primary screen, biochemical, small-molecule microarray, 635/667 nm fluorescence (AID 1139). Conditions: small-molecule microarray binding, fluorescence 635/667; higher = more signal.
In assay [9] the test system is wheat germ agglutinin (Triticum aestivum), Alexa647-labelled. Description: wheat germ agglutinin binders on compound microarrays, profiling panel, artefact control for SMM control-protein annotation, biochemical, small-molecule microarray, 635/667 nm fluorescence (AID 1140).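 Also: score merges 667 nm feature emission with signal to noise over triplicate slides.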 Particulars: WGA-A647 binding, 635 nm fluorescence, higher = more signal.
In assay [10] the target is Luciferin 4-monooxygenase (Photinus pyralis) (UniProt P08659). Description: firefly luciferase enzyme inhibitors, primary screen, biochemical, luminescence, purified enzyme, 2006 set (AID 1141).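 Also: cell-free assay with purified firefly luciferase at 100 ng per well in PBS; test concentration not given here.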 Particulars: SteadyGlo luminescence, 30 min, higher = more signal, called active from +8 up or from −8 down.
Assay [11] relates to Wnt5a (protein binding on small-molecule microarray). Nature of the assay: Wnt5a binders on small-molecule microarray, primary screen, biophysical, 635/667 nm fluorescence (AID 1142).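 Also: fluorescence read at 667 nm with signal to noise per printed feature.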 Particulars: 635 nm fluorescence, higher = more signal.
Assay [12] in a line: cell viability in Huh7 cells, primary screen, cytotoxicity control for HCV replication inhibitor project, CellTiter-Glo luminescence, basal, 48 h (AID 1143).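 Also: Huh7 hepatoma cells carrying a hepatitis C replication reporter with no stimulus; test concentration not given here.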 Conditions: Huh7 HCV replicon, higher = more signal, called active from +8 up or from −8 down. (In general: In ATP-based viability assays light output follows the ATP content of the culture.)
Assay [13] can be described thus: P. aeruginosa biofilm formation inhibitors, primary screen, PAO1 strain, BacTiter-Glo luminescence, LB-PBS (AID 1144). Conditions: 12 h, higher = more signal.
Assay [14] is described as follows: CREB reporter modulators without forskolin, primary screen, cell-based, PC12, CRE-LacZ reporter, unstimulated (AID 1145). Particulars: no forskolin, luminescence, 4.5 h, higher = more signal, called active from +8 up or from −8 down.
Assay [15] can be described thus: CREB reporter modulators under forskolin, primary screen, cell-based, PC12, CRE-LacZ reporter, forskolin-stimulated (AID 1146).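 Also: PC12 cells with 6xCRE LacZ reporter stimulated by forskolin 10 µM; beta-galactosidase reporter signal reflecting CREB driven transcription.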 Conditions: luminescence, 4.5 h, higher = more signal, called active from +8 up or from −8 down.
Assay [16] deals with Streptavidin (Streptomyces avidinii) (UniProt P22629). Nature of the assay: streptavidin binders on small-molecule microarray, primary screen, artefact control for SMM compound annotation, biophysical, 635/667 nm fluorescence (AID 1147).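 Also: signal reflects streptavidin binding to arrayed compounds as a control protein.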 Conditions: streptavidin binding, higher = more signal.
The nature of assay [17]: small-molecule binders of probe aInhba, primary screen, biochemical, small-molecule microarray, 635/667 nm fluorescence (AID 1148).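 Also: score merges 667nm spot fluorescence with signal-to-noise for antibody binding to printed compounds.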 Particulars: higher = more signal.
The target in assay [18] is Torsin-1A (Homo sapiens) (UniProt O14656). Description: torsin A binders from cell lysate, primary screen, small-molecule microarray, wild-type, 635/667 nm (AID 1149). Particulars: COS7 hTOR1A-WT lysate, 635 nm fluorescence, higher = more signal.
Assay [19] shares this target. Description: small-molecule binders of mutant TOR1A in lysate, primary screen, cell lysate, small-molecule microarray, COS7 lysate, 635/667 nm fluorescence (AID 1150).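 Also: score pools 667 nm emission and signal to noise measuring lysate protein binding.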 Particulars: COS7 hTOR1A mutant lysate, 635 nm fluorescence, higher = more signal.
Assay [20] concerns Sonic hedgehog protein (Shh). Nature of the assay: small-molecule binders of Shh protein, primary screen, biochemical, small-molecule microarray, 635/667 nm fluorescence (AID 1151).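 Also: Shh protein binding to compounds spotted on small-molecule microarray slides; score combines spot fluorescence intensity with signal-to-noise across triplicate slides.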 Conditions: small-molecule microarray binding, 635 nm fluorescence; higher = more signal.

Sequence of Luciferin 4-monooxygenase (Photinus pyralis) (P08659 whole entry, looked up): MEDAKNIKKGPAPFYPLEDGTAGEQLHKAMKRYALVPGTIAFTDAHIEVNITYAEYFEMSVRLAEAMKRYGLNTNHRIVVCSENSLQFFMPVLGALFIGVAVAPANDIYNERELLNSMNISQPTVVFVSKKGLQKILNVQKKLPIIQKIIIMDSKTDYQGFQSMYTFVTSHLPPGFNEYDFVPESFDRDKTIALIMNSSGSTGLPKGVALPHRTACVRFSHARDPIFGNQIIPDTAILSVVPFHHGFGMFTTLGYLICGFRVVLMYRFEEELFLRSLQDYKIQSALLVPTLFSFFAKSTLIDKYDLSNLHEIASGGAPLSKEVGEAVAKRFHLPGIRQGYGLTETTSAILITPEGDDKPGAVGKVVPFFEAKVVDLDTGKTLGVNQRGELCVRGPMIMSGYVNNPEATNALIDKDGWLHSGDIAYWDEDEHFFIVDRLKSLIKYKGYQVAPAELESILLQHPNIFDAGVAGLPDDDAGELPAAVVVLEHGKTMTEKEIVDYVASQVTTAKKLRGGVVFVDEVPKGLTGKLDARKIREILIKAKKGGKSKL
Sequence of Fibroblast growth factor 2 (Homo sapiens) (P09038 whole entry, looked up): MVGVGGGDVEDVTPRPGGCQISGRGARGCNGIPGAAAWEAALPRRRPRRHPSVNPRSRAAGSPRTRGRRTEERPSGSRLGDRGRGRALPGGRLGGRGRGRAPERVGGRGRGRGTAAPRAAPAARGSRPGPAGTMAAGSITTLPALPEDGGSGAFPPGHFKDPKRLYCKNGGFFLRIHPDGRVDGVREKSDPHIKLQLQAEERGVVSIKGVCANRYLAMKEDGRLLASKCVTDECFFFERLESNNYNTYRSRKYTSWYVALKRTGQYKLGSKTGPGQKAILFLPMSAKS
Sequence of Torsin-1A (Homo sapiens) (O14656 whole entry, looked up): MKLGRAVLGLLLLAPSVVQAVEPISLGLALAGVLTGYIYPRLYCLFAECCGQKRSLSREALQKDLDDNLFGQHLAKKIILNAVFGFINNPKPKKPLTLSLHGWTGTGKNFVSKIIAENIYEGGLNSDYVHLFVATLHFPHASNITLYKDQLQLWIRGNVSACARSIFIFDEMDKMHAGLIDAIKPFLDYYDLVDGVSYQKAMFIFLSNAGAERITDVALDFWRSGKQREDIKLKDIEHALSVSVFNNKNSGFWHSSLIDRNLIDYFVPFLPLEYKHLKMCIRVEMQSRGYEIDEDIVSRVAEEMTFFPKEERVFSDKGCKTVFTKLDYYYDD
Sequence of Focal adhesion kinase 1 (Homo sapiens) (Q05397 whole entry, looked up): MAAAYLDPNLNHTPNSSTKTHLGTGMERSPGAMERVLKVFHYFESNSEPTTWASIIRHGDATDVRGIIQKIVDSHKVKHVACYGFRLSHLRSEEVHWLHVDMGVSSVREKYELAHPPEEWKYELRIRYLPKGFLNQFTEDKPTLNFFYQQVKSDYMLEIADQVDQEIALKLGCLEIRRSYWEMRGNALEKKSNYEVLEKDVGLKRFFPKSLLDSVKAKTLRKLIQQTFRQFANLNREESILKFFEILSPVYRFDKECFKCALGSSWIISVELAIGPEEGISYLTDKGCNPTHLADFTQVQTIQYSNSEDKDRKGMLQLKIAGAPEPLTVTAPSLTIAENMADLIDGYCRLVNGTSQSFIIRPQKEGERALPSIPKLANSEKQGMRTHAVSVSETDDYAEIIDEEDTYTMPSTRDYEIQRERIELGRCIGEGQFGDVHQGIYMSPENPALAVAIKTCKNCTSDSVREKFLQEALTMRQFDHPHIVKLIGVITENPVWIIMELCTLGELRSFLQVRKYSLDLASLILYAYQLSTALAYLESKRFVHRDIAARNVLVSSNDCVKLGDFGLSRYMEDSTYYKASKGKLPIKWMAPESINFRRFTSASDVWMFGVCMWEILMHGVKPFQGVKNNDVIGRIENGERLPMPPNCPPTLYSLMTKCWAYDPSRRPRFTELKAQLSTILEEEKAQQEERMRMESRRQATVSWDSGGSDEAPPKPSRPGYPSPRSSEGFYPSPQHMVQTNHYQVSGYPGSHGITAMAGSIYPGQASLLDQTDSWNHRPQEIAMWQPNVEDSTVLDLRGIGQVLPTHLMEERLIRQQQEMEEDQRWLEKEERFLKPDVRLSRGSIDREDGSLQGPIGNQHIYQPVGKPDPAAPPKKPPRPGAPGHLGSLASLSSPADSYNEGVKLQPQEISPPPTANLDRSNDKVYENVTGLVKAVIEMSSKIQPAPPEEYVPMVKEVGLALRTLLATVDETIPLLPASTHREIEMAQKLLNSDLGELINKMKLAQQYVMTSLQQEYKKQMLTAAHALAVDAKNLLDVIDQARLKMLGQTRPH
Sequence of Streptavidin (Streptomyces avidinii) (P22629 whole entry, looked up): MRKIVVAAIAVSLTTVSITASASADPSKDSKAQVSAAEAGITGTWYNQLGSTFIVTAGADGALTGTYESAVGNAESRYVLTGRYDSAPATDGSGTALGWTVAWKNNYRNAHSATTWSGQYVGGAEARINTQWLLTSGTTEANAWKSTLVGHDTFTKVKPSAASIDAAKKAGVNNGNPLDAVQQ
Sequence of Follistatin (Homo sapiens) (P19883 whole entry, looked up): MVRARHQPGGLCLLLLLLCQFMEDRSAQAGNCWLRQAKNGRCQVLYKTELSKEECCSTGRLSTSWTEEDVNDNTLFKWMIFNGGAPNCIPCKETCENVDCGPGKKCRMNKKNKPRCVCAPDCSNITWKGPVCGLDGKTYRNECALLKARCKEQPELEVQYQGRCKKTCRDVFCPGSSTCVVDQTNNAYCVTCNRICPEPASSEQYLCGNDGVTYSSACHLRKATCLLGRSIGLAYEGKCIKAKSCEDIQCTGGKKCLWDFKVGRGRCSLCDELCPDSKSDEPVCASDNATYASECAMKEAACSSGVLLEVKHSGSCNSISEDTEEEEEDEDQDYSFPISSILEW

Consider `O=C1O[C@H](c2ccccc2)[C@H](c2ccccc2)N2[C@H]1[C@@H](C(=O)N1CCN(c3ncccn3)CC1)[C@]1(C(=O)Nc3ccccc31)[C@H]2c1ccc(O)cc1`, for which the composite z-score in [1] worked out at 2.34; in assay [2], 1.07; in [3], 0.759; in assay [4] it was 0.635; in [5], 0.889; in assay [6] it was 0.451. Besides, the composite z-score in assay [8] was -0.116; in assay [9], 0.185; in assay [11] it was 0.186; in assay [16], -0.0699; in [17] it was 0.0018; in assay [18] it was 0.103. In addition, the composite z-score in assay [19] worked out at 0.799; in assay [20], 0.0388. The z-score in [7] is 0.028; in assay [10], -1.3 (inactive); in [12], -2.48 (inactive); in assay [13] it was -0.151 (inactive); in assay [14] it was 0.299 (inactive); in assay [15], -0.682 (inactive).

In the case of `COc1ccc([Si](C)(C)[C@@H]2[C@@H](CC(=O)N(CCO)Cc3ccccc3)O[C@]3(C(=O)N(Cc4ccc(N5CCC5=O)cc4)c4ccccc43)[C@H]2C)cc1`, the composite z-score in [1] was 1.28; in assay [2], -0.324; in [3], -0.162; in assay [4] it was -0.263; in assay [5], 0.818; in assay [6], 0.988. Besides, the composite z-score in assay [8] was 0.565; in assay [9], 0.431; in [11], -0.0009; in [16], -0.301; in assay [17], -0.318; in assay [18], -0.0822. Further, the composite z-score in assay [19] was 0.134; in assay [20], 0.7. The z-score in [7] is 0.445; in assay [10] it was 0.295 (inactive); in assay [12] it was -5.9 (inactive); in assay [13] it was -0.259 (inactive); in assay [14], 5.16 (inactive); in [15], 0.0245 (inactive).

As for `O=C1c2ccccc2[C@](Cc2ccccc2I)(C(=O)O)[C@H](c2ccc(CO)cc2)N1Cc1ccccc1`, the composite z-score in [1] is 0.729; in [2], 0.0602; in [3] it was 2.7; in assay [4], 0.303; in [5] it was -0.584; in assay [6] it was -0.42. For the same compound, the composite z-score in assay [8] is -0.827; in [9], 0.471; in assay [11], 0.303; in [16], 0.201; in assay [17] it was 0.0627; in assay [18], 0.363. Also, the results for the composite z-score in [19] and in assay [20] were 0.0706 and -0.282, respectively. Moreover, the z-score is 0.068 in assay [7]; -0.443 (inactive) in assay [10]; -2.39 (inactive) in [12]; -0.718 (inactive) in assay [13]; 0.0548 (inactive) in [14]; 0.131 (inactive) in [15].

In the case of `CCCCC(=C=CC[C@@H](O)c1cccc(OCCO)c1)C[C@@H](O)COCc1ccccc1`, the composite z-score in assay [1] is 0.457; in assay [2], -0.122; in [3], 0.116; in assay [4], 0.982; in [5], -0.211; in assay [6], -0.178. For the same compound, the composite z-score was -0.0843 in [8]; 0.498 in assay [9]; -0.225 in assay [11]; -0.577 in assay [16]; -0.05 in [17]; -0.387 in assay [18]. For the same compound, the composite z-score was -0.444 in assay [19] and 0.362 in [20]. Also, the z-score in assay [7] was 0.732; in [10] it was -1.88 (inactive); in [12] it was -2.51 (inactive); in assay [13], -0.279 (inactive); in [14], 6.81 (inactive); in assay [15] it was -0.731 (inactive).

Regarding `CN(C)CCCC[C@@H]1NC(=O)[C@H]2C[C@@H](C(=O)O)[C@@H](c3cccc(OCCO)c3)N2C1=O`, the composite z-score in assay [1] was 3.17; in [2], -0.209; in assay [3], 0.239; in [4], 0.564; in [5] it was 1.4; in assay [6] it was 0.977. The composite z-score in assay [8] was 1.45; in assay [9], 0.734; in assay [11], 0.205; in assay [16], -0.414; in assay [17], 0.216; in assay [18], 0.717. In addition, the figures for the composite z-score in assay [19] and in assay [20] were 1.1 and 1.84, respectively. Further, the z-score in [7] is 1.29; in assay [10], -1.9 (inactive); in [12], -0.0686 (inactive); in [13], -0.43 (inactive); in assay [14], 0.0124 (inactive); in assay [15], 0.0684 (inactive).
